Our source for the ΔTm values is ChEMBL document CHEMBL5724796, “Tm Shift (DSF) assay results for EUbOPEN Chemogenomics Library” (2024).

Common to all, as to settings: Compound concentration 20.0 uM
Assay [1] has as its target Tyrosine-protein kinase ABL1 (Homo sapiens) (UniProt P00519).
Assay [2] deals with Bromodomain-containing protein 4 (Homo sapiens) (UniProt O60885).
In assay [3] the target is Cyclin-dependent kinase 2 (Homo sapiens) (UniProt P24941).
In assay [4] the target is Casein kinase I isoform delta (Homo sapiens) (UniProt P48730).
For assay [5], the target named is Glycogen synthase kinase-3 beta (Homo sapiens) (UniProt P49841).
The target in assay [6] is Mitogen-activated protein kinase 1 (Homo sapiens) (UniProt P28482).
Assay [7] has as its target T1, Aurora kinase A (Homo sapiens) (UniProt O14965).
T1 sequence (whole entry): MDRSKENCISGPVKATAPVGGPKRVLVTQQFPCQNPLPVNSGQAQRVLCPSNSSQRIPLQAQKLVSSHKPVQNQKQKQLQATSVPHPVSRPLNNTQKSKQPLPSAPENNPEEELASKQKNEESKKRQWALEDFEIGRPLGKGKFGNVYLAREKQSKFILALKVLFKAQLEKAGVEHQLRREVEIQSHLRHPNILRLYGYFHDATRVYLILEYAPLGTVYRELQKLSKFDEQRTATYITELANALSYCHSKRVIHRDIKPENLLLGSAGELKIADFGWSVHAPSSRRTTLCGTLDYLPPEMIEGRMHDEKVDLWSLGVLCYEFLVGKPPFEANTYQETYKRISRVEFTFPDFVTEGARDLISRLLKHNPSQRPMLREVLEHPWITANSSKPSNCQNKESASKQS

Assay [8] deals with T2, Transcription intermediary factor 1-alpha (Homo sapiens) (UniProt O15164).
T2 sequence (whole entry): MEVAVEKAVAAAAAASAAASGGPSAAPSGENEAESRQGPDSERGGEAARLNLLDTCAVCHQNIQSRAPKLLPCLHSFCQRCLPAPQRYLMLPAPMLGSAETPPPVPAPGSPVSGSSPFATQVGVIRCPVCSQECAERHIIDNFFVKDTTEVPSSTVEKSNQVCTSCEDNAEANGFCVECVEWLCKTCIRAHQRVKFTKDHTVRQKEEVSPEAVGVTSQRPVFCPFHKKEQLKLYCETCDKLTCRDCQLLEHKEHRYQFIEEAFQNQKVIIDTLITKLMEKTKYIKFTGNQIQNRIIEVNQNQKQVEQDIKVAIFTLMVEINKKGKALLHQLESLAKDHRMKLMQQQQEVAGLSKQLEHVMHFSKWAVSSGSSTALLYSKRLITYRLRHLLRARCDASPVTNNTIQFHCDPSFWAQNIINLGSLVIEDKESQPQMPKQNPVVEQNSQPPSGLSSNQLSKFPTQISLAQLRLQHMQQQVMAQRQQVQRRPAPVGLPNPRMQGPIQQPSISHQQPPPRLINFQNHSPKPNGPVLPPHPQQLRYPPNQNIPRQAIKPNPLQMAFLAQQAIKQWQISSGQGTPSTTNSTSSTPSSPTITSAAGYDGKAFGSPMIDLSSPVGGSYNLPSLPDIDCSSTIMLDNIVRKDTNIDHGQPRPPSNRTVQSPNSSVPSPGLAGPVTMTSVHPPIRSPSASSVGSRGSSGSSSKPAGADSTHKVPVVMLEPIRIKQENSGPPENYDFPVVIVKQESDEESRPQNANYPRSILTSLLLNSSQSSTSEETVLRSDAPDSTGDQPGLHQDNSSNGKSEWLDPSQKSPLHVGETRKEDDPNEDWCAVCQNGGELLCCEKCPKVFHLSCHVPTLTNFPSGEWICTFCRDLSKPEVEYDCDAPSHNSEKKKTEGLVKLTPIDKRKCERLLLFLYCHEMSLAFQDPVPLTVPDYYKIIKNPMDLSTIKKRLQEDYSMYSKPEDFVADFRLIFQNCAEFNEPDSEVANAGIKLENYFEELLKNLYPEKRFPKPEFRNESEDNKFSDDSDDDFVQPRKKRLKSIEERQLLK

Chain of Glycogen synthase kinase-3 beta (Homo sapiens) (P49841 whole entry, looked up): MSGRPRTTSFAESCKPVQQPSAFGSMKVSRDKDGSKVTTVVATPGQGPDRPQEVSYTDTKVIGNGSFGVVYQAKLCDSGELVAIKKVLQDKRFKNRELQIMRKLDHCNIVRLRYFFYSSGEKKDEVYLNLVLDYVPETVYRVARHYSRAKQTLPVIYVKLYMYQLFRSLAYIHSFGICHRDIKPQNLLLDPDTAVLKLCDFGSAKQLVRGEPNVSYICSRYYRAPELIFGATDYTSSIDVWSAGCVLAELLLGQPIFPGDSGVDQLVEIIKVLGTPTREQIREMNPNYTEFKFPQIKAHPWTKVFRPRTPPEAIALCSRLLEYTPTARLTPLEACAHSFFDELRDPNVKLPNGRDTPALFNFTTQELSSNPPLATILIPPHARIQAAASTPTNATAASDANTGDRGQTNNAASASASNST
Chain of Tyrosine-protein kinase ABL1 (Homo sapiens) (P00519 whole entry): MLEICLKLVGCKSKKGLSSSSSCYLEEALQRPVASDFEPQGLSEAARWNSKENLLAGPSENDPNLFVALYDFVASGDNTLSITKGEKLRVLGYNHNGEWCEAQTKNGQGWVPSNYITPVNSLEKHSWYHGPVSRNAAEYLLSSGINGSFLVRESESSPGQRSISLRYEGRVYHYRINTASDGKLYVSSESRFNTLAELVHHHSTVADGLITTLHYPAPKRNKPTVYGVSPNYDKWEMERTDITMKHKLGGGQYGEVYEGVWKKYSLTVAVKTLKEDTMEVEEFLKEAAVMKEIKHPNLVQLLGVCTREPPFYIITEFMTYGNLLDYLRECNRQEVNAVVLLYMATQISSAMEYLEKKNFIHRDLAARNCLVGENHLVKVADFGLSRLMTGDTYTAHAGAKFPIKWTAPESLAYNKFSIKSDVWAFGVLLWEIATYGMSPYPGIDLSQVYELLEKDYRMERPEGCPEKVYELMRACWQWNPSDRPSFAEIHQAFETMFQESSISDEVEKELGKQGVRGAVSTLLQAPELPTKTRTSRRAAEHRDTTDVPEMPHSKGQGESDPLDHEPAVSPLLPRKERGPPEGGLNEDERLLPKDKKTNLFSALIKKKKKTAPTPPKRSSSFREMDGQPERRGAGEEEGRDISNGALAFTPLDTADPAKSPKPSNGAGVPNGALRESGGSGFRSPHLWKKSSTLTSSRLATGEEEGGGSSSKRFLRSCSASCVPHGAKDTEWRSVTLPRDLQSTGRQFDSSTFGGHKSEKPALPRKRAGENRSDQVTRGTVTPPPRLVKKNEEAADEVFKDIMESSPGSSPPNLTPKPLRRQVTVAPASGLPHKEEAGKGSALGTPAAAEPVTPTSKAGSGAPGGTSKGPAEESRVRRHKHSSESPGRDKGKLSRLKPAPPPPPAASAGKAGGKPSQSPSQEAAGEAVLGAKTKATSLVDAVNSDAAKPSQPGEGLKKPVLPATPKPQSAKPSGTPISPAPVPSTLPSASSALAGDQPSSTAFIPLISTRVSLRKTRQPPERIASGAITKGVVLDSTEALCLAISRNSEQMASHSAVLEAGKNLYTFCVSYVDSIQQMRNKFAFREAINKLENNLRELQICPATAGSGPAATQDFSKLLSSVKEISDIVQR
Chain of Mitogen-activated protein kinase 1 (Homo sapiens) (P28482 whole entry): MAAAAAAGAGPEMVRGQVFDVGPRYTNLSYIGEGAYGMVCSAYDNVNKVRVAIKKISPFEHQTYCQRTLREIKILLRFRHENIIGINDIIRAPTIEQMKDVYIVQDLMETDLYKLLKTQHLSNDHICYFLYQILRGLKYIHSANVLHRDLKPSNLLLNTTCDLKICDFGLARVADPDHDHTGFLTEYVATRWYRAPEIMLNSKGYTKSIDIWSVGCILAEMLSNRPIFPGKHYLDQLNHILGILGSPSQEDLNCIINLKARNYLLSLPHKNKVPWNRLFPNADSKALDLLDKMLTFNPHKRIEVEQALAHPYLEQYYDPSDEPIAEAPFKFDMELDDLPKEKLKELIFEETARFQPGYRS
Chain of Casein kinase I isoform delta (Homo sapiens) (P48730 whole entry, looked up, canonical isoform): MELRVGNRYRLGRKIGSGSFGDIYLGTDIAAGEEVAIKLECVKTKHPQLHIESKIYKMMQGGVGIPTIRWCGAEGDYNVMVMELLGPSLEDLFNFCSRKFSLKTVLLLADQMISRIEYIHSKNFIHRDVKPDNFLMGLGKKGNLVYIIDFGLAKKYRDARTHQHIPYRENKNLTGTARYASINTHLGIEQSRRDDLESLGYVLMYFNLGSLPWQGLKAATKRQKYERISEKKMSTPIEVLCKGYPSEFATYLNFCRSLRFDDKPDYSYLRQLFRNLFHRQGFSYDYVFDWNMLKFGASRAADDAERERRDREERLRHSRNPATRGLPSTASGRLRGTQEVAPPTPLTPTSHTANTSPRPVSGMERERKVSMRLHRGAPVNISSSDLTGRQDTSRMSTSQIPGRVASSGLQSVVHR

For orientation: ΔTm means the shift of the melting midpoint relative to a reference. With `CS(=O)(=O)c1ccc(-c2nnc(C=Cc3nnc(-c4ccc(C#N)cc4)o3)n2-c2ccccc2Cl)nc1`, the ΔTm in assay [1] is 0.4 °C; in assay [2] it was -3.09 °C; in assay [3] it was 0.99 °C; in assay [4], -0.25 °C; in assay [5], -0.77 °C; in assay [6] it was -0.27 °C. For the same molecule, the figures for the ΔTm in assay [7] and in assay [8] were -1.63 °C and 0.34 °C, respectively.
As to `N#C[C@@H]1CCCN1C(=O)CNC(=O)c1ccnc2ccc(OCCCN3CCN(C(=O)CN4CCN(CC(=O)O)CCN(CC(=O)O)CCN(CC(=O)O)CC4)CC3)cc12`, the ΔTm is 0.75 °C in assay [1]; -2.94 °C in assay [2]; 0.18 °C in assay [3]; -0.3 °C in assay [4]; -0.21 °C in assay [5]; 0.66 °C in assay [6]. Moreover, the results for the ΔTm in assay [7] and in assay [8] were -2.4 °C and 0.33 °C, respectively.
For `Cn1c(=O)cc(N2CCC[C@@H](N)C2)n(Cc2cc(F)ccc2C#N)c1=O`, the thermal shift (ΔTm) in assay [1] is 0.09 °C; in assay [2], -1.94 °C; in assay [3], 0.46 °C; in assay [4] it was -0.06 °C; in assay [5], -0.59 °C; in assay [6] it was 0.52 °C. Besides, the shift in melting temperature (ΔTm) was -0.72 °C in assay [7] and 0.97 °C in assay [8].
For `OC[C@H]1O[C@@H](c2ccc(Cl)c(Cc3ccc(O[C@H]4CCOC4)cc3)c2)[C@H](O)[C@@H](O)[C@@H]1O`, the ΔTm in assay [1] was 0.58 °C; in assay [2], -2.67 °C; in assay [3], -0.08 °C; in assay [4] it was -0.33 °C; in assay [5] it was -0.36 °C; in assay [6], 0.5 °C. Moreover, the ΔTm in assay [7] was -1.72 °C; in assay [8], -0.73 °C.
For the molecule `O=C(NC1CCC1)c1ccc2nc(-c3cccc(NS(=O)(=O)NCCN4CCCCC4)c3)cn2c1`, the thermal shift (ΔTm) in assay [1] was 0.57 °C; in assay [2], -2.44 °C; in assay [3] it was 0.18 °C; in assay [4] it was -0.21 °C; in assay [5], -0.29 °C; in assay [6] it was 0.15 °C. Also, the ΔTm in assay [7] was -2.15 °C; in assay [8], 0.09 °C.
With `COc1cc(-c2cn(C)c(=O)c3cnccc23)cc(OC)c1CN(C)CC(=O)NCCOCCOCCNc1cccc2c1C(=O)N(C1CCC(=O)NC1=O)C2=O` (stereo unspecified), the thermal shift (ΔTm) was 0.07 °C in assay [1]; -1.54 °C in assay [2]; 0.21 °C in assay [3]; 0.06 °C in assay [4]; 0.14 °C in assay [5]; -0.38 °C in assay [6]. In addition, the ΔTm was -1.03 °C in assay [7] and -0.75 °C in assay [8].
For the molecule `COc1cc(C(=O)NCC2(N(C)C)CCCC2)cc(OC)c1OCc1ccccc1`, the ΔTm in assay [1] is 0.81 °C; in assay [2] it was -1.07 °C; in assay [3] it was 0.36 °C; in assay [4], -0.21 °C; in assay [5] it was -0.01 °C; in assay [6] it was 0.38 °C. Moreover, the ΔTm in assay [7] is -0.99 °C; in assay [8], 3.25 °C.
For the molecule `CC(C)(C)NS(=O)(=O)c1ccc(NC(=O)[C@H](Cc2ccccc2)NC(=O)c2ccc(F)cc2)cc1`, the ΔTm in assay [1] is 2.48 °C; in assay [2], -1.97 °C; in assay [3] it was 0.06 °C; in assay [4], 0.21 °C; in assay [5], 2.59 °C; in assay [6], -3.67 °C. Besides, the ΔTm in assay [7] was -0.32 °C; in assay [8] it was -0.1 °C.
`CCCOC(=O)N1CCN(C(=O)c2ccc3c(Cl)cc(-c4ccc(C5(N)CC5)cc4)nc3c2)C[C@H]1C`: the ΔTm was 0.57 °C in assay [1]; -1.83 °C in assay [2]; 0.05 °C in assay [3]; 0.03 °C in assay [4]; -1.68 °C in assay [5]; -7.2 °C in assay [6]. In addition, the figures for the ΔTm in assay [7] and in assay [8] were 0.93 °C and -3.45 °C, respectively.
In the case of `CC(=O)N1CCC(Nc2cc(C(=O)NC[C@H](O)CN3CCc4ccccc4C3)ncn2)CC1`, the thermal shift (ΔTm) was 0.44 °C in assay [1]; -0.33 °C in assay [2]; 0.19 °C in assay [3]; 0.07 °C in assay [4]; 0.18 °C in assay [5]; 0.06 °C in assay [6]. Further, the results for the ΔTm in assay [7] and in assay [8] were -0.79 °C and -0.38 °C, respectively.
Turning to `COc1ccc([C@@H]2CNC(=O)C2)cc1OC1CCCC1`, the ΔTm is 0.51 °C in assay [1]; -3.17 °C in assay [2]; 0.13 °C in assay [3]; -0.19 °C in assay [4]; -0.23 °C in assay [5]; 0.08 °C in assay [6]. The values for the ΔTm in assay [7] and in assay [8] were -2.43 °C and 0.65 °C, respectively.
In the case of `Cc1cnc(-c2ccccc2C(C)C)nc1NCc1ccc(-n2ccnn2)cc1`, the ΔTm in assay [1] was 0.32 °C; in assay [2] it was -1.87 °C; in assay [3], -0.07 °C; in assay [4], -7.36 °C; in assay [5] it was 0.1 °C; in assay [6], 0.55 °C. In addition, the values for the ΔTm in assay [7] and in assay [8] were -2.6 °C and -0.58 °C, respectively.
